According to PubChem BioAssay:
The other results are listed elsewhere or left out. Calls of active or inactive are those of the source.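 How the source made its calls, unless noted: active means inhibition above a set limit taken from the earlier primary screen (cut at about 63% in these data); inactive means the rest.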

Assays:
[1] = target: Sphingosine 1-phosphate receptor 4 (Homo sapiens) (UniProt O95977); test: blockers of human S1P4 signalling – cell-based, confirmation (AID 1524; in the data active means inhibition above about 30%); details: S1P4-expressing cell line, antagonist mode, reporter read-out; at 4.98 µM; hits give high values
[2] = target: Sphingosine 1-phosphate receptor 1 (Homo sapiens) (UniProt P21453); test: blockade of human S1P1 receptor – cell-based, counter-screen for S1P4 antagonist project (AID 1564; in the data active means inhibition above about 40%;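 further: receptor stimulated with S1P near its EC80; 0% = agonist stimulated wells and 100% = vehicle only wells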); details: cell-based S1P1 antagonist counterscreen, at 4.98 µM, hits give high values
[3] = reduced OD of T4-infected AddAB+ E. coli – absorbance, E. coli V3065, T4 phage, triplicate, AddAB inhibitor project, confirmation (AID 488942;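 active means mean inhibition above a set limit taken from the earlier primary screen, cut at about 13% in these data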;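 further: higher means less bacterial growth since AddAB block lets phage replicate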); details: E. coli V3065 expressing H. pylori AddAB, at 11.9 µM, hits give high values, T4 phage with gene 2 nonsense mutations
[4] = reduced OD of phage-infected RecBCD+ V66 E. coli – absorbance, mutant T4 phage, counter-screen for AddAB inhibitor project (AID 488955;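 active means mean inhibition above the mean of solvent-only control wells plus 3 SD, cut at about 4% in these data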;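 further: optical density read after an 18 h incubation at 37 °C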); details: OD growth, at 11.9 µM, hits give high values
[5] = bacterial growth inhibitors – absorbance, counter-screen for AddAB inhibitor project, confirmation (AID 488956; in the data active means inhibition above about 25%); details: bacterial viability, absorbance (AddAB counterscreen); at 11.9 µM; hits give high values
[6] = StAR promoter reporter inhibitors, counter-screen for LRH-1 inverse agonist project, cell-based, luminescence, high throughput (AID 651611; in the data active means inhibition above about 28%); details: StAR promoter luciferase reporter counterscreen, at 3.6 µM, hits give high values
[7] = target: Nuclear receptor subfamily 5 group A member 2 (Homo sapiens) (UniProt O00482); test: NR5A2 activity suppression in reporter cells – cell-based, luminescence, confirmation (AID 651613; in the data active means inhibition above about 42%;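 further: HEK293T cells co-transfected with LRH-1 and StAR promoter luciferase reporter; 0% = vehicle wells and 100% = parental cells lacking receptor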); details: cell-based LRH-1 luciferase reporter, inverse agonism; at 3.6 µM; hits give high values
[8] = target: Steroidogenic factor 1 (Homo sapiens) (UniProt Q13285); test: inverse agonism at SF1 nuclear receptor – cell-based, luminescence, high throughput, counter-screen for LRH-1 inverse agonist project (AID 651614; in the data active means inhibition above about 44%;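 further: cells cotransfected with StAR promoter reporter and SF1 expression vector; 0% = vehicle on cells with receptor and 100% = vehicle on cells lacking receptor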); details: cell-based SF1 luciferase reporter, at 3.6 µM, hits give high values
[9] = compounds suppressing VP16-driven luciferase signal – cell-based, luminescence, high throughput, counter-screen for LRH-1 inverse agonist project (AID 651615; in the data active means inhibition above about 33%); details: Gal4-VP16 luciferase reporter cells, at 3.6 µM, hits give high values
[10] = reduced OD of V66 E. coli with T4 gene 2 phage – absorbance, RecBCD inhibitor project, confirmation (AID 651982;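 active means mean inhibition over triplicates exceeding the hit threshold derived in the original primary screen, cut at about 11% in these data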); details: E. coli V66 + T4 2- phage, growth OD; at 11.9 µM; hits give high values
[11] = bacterial growth inhibition – absorbance, high throughput, counter-screen for RecBCD inhibitor project (AID 651983; in the data active means inhibition above about 20%;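 further: E. coli strain V66 grown with compound alone and no phage infection; 0% = bacteria with DMSO vehicle only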); details: E. coli viability, absorbance (OD) growth; at 11.9 µM; hits give high values
[12] = reduced optical density, T4-challenged addAB+ bacteria – absorbance, E. coli V3065, T4 phage, counter-screen for RecBCD inhibitor project, confirmation (AID 651984;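 active means mean inhibition above the solvent-only control wells' mean plus 3 SD, cut at about 22% in these data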;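 further: higher means less bacterial growth from phage killing when AddAB is blocked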); details: E. coli expressing H. pylori AddAB + T4 phage, OD growth; at 11.9 µM; hits give high values; gene 2 mutant T4, recBCD-deleted host
[13] = suppression of KLF5 promoter-driven luciferase – DLD-1 cells, luminescence, confirmation (AID 1834); details: DLD-1 KLF5 promoter firefly luciferase reporter, at 4 µM, hits give high values;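 further: 0% = DMSO wells and 100% = LY294002 at 200 µM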
[14] = IEC-6 intestinal cell killing – luminescence, triplicate, cytotoxicity control for KLF5 inhibitor project (AID 1905; in the data active means inhibition above about 23%;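 further: cells exposed to compounds for 48 hours before viability read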); details: IEC-6 rat intestinal cells, viability luminescence; at 4 µM; hits give high values
[15] = target: Protein phosphatase methylesterase 1 (Homo sapiens) (UniProt Q9Y570); test: human PME-1 methylesterase inhibition confirmation – biochemical, fluorescence polarization, FP-Rh probe, triplicate (AID 2171;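 active means inhibition above the hit cutoff set in the earlier primary screen, cut at about 27% in these data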;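 further: 0% = enzyme with DMSO and 100% = wells lacking PME-1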); details: recombinant PME-1, FP-Rh probe fluorescence polarization; at 5.9 µM; hits give high values
[16] = target: Photoreceptor-specific nuclear receptor (Homo sapiens) (UniProt Q9Y5X4); test: retest of NR2E3-NCOR disrupting agonists – cell-based, luminescence, CHO-S two-hybrid, confirmation (AID 624378;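 active means average inhibition above a cutoff equal to the mean inhibition of all tested compounds plus one SD, cut at about 70% in these data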;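 further: 0% = DMSO in NR2E3 cells and 100% = DMSO in cells lacking NR2E3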); details: CHO-S mammalian two-hybrid NR2E3-NCOR, luciferase luminescence; at 3.98 µM; hits give high values
[17] = nonselective effects on VP16 transactivation – cell-based, luminescence, CHO-S, high throughput, counter-screen for NR2E3 agonist project, confirmation (AID 624379;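 active means mean inhibition above a cutoff equal to the average over all tested compounds plus one standard deviation, cut at about 70% in these data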;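 further: 0% = DMSO with VP16-transfected cells and 100% = DMSO with cells lacking VP16; higher means less reporter light so more repression of VP16 activity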); details: CHO-S GAL4-VP16 luciferase reporter, at 3.98 µM, hits give high values
[18] = tested on: transactivating tegument protein VP16 (Human herpesvirus 1); test: compounds suppressing VP16-driven luciferase signal – cell-based, luminescence, single concentration, counter-screen for SRC2 inhibitor project (AID 652007; in the data active means inhibition above about 36%); details: cell-based VP16 transactivation luciferase reporter, at 8.9 µM, hits give high values
[19] = target: Nuclear receptor coactivator 2 (Homo sapiens) (UniProt Q15596); test: inhibition of GAL4-SRC2 driven luciferase expression – cell-based, luminescence, HEK293, triplicate, confirmation (AID 652008;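 active means mean inhibition above 46.5%, the solvent-only control mean plus 3 SD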;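 further: 0% = DMSO-treated cells and 100% = Gossypol at 36 µM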); details: HEK293 GAL4-SRC2 luciferase reporter, at 8.9 µM, hits give high values
[20] = VP16-driven transactivation reporter suppression – cell-based, luminescence, HEK293, counter-screen for COUP-TFII antagonist project (AID 687007; in the data active means inhibition above about 13%); details: HEK293 Gal4-VP16 luciferase reporter, at 8.5 µM, hits give high values
[21] = target: COUP transcription factor 2 (Homo sapiens) (UniProt P24468); test: retest of COUP-TFII reporter suppressors – cell-based, luciferase reporter, HEK293, triplicate, confirmation (AID 687008;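 active means mean inhibition over three repeats above a set limit taken from the earlier primary screen, cut at about 38% in these data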;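 further: 100% = cells given the luciferase reporter alone without the COUP-TF2 vector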); details: HEK293 NGFI-A luciferase reporter, luminescence; at 8.5 µM; hits give high values
[22] = target: Neuropeptide Y receptor type 2 (Homo sapiens) (UniProt P49146); test: human Y2 receptor positive modulation or activation – cell-based, confirmation (AID 1539; in the data active means activation above about 33%); details: cell-based NPY-Y2 potentiator/agonist assay; at 3.6 µM; hits give high values
[23] = target: Neuropeptide Y receptor type 1 (Homo sapiens) (UniProt P25929); test: human Y1 receptor positive modulation or activation – cell-based, fluorescence, counter-screen for NPY-Y2 potentiator project (AID 1651; in the data active means activation above about 45%;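 further: cells stimulated with submaximal NPY then isoproterenol with phosphodiesterase inhibitor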); details: Y1 HEK293-CNG cells, membrane potential fluorescence; at 3.6 µM; hits give high values
[24] = target: Neuropeptide Y receptor type 1 (Homo sapiens) (UniProt P25929); test: human Y1 receptor agonism, CNGC membrane potential – cell-based, fluorescence, selectivity assay for NPY-Y2 potentiator project (AID 1702;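 active means activation above the mean of DMSO-only control wells plus 3 SD, cut at about 18% in these data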;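 further: cells stimulated with 1 µM isoproterenol plus the PDE inhibitor Ro 20-1724; 0% = isoproterenol with DMSO and no NPY and 100% = 40 nM NPY; Y1 agonists lower the membrane potential dye signal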); details: HEK293 Y1-CNGC, at 3.6 µM, hits give high values
[25] = blockers of isoproterenol-driven CNG channel signal – cell-based, HEK293-CNG parental, membrane potential fluorescence, counter-screen for NPY-Y2 potentiator project (AID 1703;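 active means inhibition above the control-well mean plus 3 SD of those wells, cut at about 22% in these data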;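 further: 0% = DMSO with isoproterenol and 100% = DMSO without isoproterenol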); details: isoproterenol cAMP, at 3.6 µM, hits give high values
[26] = target: Neuropeptide Y receptor type 2 (Homo sapiens) (UniProt P49146); test: agonism at human Y2 receptor without NPY – cell-based, fluorescence, counter-screen for NPY-Y2 potentiator project (AID 1710;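 active means activation above the mean of solvent-only control wells plus 3 SD, cut at about 10% in these data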;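 further: cells stimulated by isoproterenol with no NPY added so direct agonism is tested; 0% = DMSO with isoproterenol alone and 100% = NPY at EC100 plus isoproterenol; agonism lowers probe fluorescence through less cAMP and CNG channel opening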); details: HEK293 Y2/CNGC cells, membrane potential fluorescence, agonist mode; at 3.6 µM; hits give high values

Neuropeptide Y receptor type 2 (Homo sapiens), sequence (P49146 whole entry, looked up): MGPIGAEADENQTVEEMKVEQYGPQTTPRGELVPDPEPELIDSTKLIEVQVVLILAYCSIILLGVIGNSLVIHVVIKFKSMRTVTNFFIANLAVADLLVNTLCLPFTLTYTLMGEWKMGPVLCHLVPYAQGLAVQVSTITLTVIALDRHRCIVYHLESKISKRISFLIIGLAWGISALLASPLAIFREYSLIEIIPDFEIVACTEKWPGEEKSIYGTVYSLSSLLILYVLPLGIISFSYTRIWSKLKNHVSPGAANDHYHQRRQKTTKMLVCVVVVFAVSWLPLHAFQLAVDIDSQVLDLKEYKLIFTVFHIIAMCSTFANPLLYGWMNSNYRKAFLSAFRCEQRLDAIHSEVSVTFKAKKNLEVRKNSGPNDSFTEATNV
Neuropeptide Y receptor type 1 (Homo sapiens), sequence (P25929 whole entry, looked up): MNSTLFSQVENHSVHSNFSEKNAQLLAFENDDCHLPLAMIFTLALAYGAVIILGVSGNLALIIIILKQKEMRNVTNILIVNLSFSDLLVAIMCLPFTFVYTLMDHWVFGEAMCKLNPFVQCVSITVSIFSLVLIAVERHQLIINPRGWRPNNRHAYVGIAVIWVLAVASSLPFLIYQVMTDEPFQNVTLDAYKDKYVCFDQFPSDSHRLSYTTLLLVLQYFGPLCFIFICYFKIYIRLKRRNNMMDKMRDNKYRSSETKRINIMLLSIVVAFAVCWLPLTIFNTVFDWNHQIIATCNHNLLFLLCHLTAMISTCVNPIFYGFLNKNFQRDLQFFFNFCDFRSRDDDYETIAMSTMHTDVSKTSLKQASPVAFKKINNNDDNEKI
Nuclear receptor subfamily 5 group A member 2 (Homo sapiens), sequence (O00482 whole entry, looked up): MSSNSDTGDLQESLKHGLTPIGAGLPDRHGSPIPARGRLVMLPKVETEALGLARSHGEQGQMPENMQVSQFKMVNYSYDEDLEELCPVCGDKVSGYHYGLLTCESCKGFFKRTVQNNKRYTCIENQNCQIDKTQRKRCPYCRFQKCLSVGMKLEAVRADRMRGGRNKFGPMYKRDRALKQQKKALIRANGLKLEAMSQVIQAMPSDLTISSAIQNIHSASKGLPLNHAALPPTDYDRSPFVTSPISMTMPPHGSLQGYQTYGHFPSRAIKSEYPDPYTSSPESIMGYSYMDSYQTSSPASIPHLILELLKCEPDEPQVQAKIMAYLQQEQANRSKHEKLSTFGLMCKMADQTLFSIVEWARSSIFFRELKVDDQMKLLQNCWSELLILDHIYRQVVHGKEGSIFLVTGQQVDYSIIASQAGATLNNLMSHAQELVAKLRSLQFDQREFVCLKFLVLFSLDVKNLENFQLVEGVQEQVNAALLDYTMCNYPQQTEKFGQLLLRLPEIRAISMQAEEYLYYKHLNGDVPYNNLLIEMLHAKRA
Steroidogenic factor 1 (Homo sapiens), sequence (Q13285 whole entry, looked up, the tested form may be a part): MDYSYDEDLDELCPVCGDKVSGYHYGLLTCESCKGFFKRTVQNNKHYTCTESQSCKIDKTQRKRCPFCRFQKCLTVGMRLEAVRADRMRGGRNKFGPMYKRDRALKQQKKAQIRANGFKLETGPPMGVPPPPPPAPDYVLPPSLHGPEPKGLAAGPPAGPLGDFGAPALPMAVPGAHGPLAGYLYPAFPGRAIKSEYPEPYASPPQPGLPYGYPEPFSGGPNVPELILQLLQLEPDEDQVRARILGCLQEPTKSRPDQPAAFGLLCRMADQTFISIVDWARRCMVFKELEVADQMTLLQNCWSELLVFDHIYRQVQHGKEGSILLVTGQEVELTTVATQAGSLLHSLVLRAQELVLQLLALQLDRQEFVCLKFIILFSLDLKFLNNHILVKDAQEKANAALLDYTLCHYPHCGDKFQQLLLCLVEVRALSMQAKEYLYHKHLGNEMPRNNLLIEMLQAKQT
Photoreceptor-specific nuclear receptor (Homo sapiens), sequence (Q9Y5X4 whole entry, looked up): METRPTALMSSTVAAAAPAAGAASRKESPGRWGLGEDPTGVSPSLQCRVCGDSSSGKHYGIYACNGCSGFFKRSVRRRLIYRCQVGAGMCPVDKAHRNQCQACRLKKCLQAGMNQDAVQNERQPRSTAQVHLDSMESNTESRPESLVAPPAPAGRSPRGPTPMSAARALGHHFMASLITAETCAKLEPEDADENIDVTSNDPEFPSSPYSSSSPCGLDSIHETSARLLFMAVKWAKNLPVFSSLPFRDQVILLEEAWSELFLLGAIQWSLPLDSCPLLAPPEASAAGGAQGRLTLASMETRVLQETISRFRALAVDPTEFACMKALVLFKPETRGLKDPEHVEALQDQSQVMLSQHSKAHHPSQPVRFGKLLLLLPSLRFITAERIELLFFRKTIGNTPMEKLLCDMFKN
COUP transcription factor 2 (Homo sapiens), sequence (P24468 whole entry, looked up): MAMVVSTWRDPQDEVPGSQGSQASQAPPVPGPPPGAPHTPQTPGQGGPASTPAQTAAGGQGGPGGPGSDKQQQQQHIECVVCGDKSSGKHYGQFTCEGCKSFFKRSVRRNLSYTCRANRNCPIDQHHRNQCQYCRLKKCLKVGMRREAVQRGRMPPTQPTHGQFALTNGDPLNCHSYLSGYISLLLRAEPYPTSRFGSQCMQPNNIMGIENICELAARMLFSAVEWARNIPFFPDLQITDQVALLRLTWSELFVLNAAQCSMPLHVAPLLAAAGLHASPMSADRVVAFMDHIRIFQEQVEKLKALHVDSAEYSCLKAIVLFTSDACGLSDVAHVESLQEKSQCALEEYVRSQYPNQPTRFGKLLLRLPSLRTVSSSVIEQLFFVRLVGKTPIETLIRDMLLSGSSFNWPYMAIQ
Sphingosine 1-phosphate receptor 4 (Homo sapiens), sequence (O95977 whole entry, looked up): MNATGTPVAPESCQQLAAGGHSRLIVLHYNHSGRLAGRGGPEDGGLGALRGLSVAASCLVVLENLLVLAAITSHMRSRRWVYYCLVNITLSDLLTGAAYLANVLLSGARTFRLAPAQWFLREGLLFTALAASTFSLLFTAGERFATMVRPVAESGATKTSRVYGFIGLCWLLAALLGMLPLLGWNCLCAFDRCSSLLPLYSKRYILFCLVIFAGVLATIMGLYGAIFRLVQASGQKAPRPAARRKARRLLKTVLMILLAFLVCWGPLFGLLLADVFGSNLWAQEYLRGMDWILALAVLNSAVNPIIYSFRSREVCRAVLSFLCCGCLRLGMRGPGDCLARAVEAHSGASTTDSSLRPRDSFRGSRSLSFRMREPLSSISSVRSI
Sphingosine 1-phosphate receptor 1 (Homo sapiens), sequence (P21453 whole entry, looked up): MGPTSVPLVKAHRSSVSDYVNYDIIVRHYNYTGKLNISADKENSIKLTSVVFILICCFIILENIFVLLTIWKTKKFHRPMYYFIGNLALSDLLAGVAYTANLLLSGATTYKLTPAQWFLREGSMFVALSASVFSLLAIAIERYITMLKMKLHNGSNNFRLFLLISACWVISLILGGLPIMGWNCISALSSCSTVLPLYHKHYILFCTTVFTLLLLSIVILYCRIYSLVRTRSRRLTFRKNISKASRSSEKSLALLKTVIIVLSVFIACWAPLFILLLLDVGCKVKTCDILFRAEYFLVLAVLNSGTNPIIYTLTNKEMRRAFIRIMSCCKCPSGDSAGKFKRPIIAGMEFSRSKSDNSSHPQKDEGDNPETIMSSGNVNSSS
Protein phosphatase methylesterase 1 (Homo sapiens), sequence (Q9Y570 whole entry, looked up): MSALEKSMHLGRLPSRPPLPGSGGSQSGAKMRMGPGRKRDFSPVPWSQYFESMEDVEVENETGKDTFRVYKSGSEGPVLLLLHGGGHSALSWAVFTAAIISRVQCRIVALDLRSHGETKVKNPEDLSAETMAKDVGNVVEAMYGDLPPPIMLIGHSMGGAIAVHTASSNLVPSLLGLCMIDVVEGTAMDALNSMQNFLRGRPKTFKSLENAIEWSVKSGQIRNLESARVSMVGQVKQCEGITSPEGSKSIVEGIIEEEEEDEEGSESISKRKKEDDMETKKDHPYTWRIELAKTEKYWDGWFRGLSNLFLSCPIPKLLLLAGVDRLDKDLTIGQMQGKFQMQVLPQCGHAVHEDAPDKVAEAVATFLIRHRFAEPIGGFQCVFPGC

Cc1cccc(NC(=O)c2ccc([N+](=O)[O-])o2)c1
active: inhibition [1] 79% | inhibition [3] 98% | inhibition [4] 11.9% | inhibition [5] 34.5% | inhibition [7] 58.8% | inhibition [8] 57% | inhibition [12] 66.8%
inactive: inhibition [2] 20.2% | inhibition [6] 21.1% | inhibition [9] -13.2% | inhibition [10] 7.5% | inhibition [11] 8.19%

COc1ccc(C(=O)Nc2ccccc2C(=O)N/N=C/c2ccc(O)c(OC)c2)cc1
active: inhibition [13] 111% | inhibition [15] 28.2% | inhibition [18] 64.8% | inhibition [19] 59.3% | inhibition [21] 75.2%
inactive: inhibition [14] 4.51% | inhibition [16] 42.1% | inhibition [17] -33% | inhibition [6] 19% | inhibition [7] -69.7% | inhibition [8] 11.7% | inhibition [9] -41.2% | inhibition [20] 7.03%

COc1cccc(/C=N/Nc2ncc(C(F)(F)F)cc2Cl)c1O
inactive: inhibition [14] 0.75% | inhibition [5] 16.3% | inhibition [10] 7.89% | inhibition [11] 9.3% | inhibition [12] 12.8%
active: inhibition [13] 99.8% | inhibition [3] 12.9% | inhibition [4] 16.2% | inhibition [16] 83% | inhibition [17] 75.5%

CN(Cc1ccccc1)C(=O)CCNC(=O)Cn1cnc2ccccc2c1=O
inactive: activation [22] 11.1% | activation [23] 33.4% | activation [24] 11.4% | inhibition [25] 11.2%
active: activation [26] 18.3%

O=c1cc(-c2ccccc2)[nH]c2cc(F)ccc12
active: inhibition [13] 77.9% | inhibition [14] 59.3%

Cn1nccc1C(=O)NC1CCCc2c1cnn2-c1ccc(F)cc1F (centres undefined)
inactive: inhibition [13] 24.7% | inhibition [14] 13.8% | inhibition [6] 20.2% | inhibition [20] -3.41%
active: inhibition [16] 96.4% | inhibition [17] 86.3% | inhibition [7] 62.8% | inhibition [8] 67.1% | inhibition [9] 57.1% | inhibition [21] 62.2%

COc1ccccc1N1CCN(C(=O)c2cc(=O)c3cc(C)cc(C)c3o2)CC1
active: inhibition [13] 87.3% | inhibition [14] 58.2%

CC(Nc1ccccc1)c1cccnc1 (centres undefined)
inactive: activation [22] 2.4% | activation [23] -7.91% | activation [24] -5.76% | inhibition [25] 2.7%
active: activation [26] 17.8%

O=C1NC(c2ccc(-c3ccccc3[N+](=O)[O-])o2)C(C(=O)c2ccc(Cl)cc2)C(O)(C(F)(F)F)N1 (centres undefined)
active: activation [24] 30.5% | inhibition [25] 31.2% | activation [26] 32.6%
inactive: activation [22] 28.1% | activation [23] 38.7%
